# Assay results as given in PubChem BioAssay (NCI).
# About 79,000 compounds went through this panel and 15% of them were active in at least one assay; those are over-represented in the sample as a whole. A number with no mark means an inactive call. Active and inactive are the calls of the source. No stated cut-off is given here; in the data, active means growth inhibition above about 70%; inactive means the rest.
# Tests used:
# [1] = NCI Yeast Anticancer Drug Screen. Data for the rad50 strain (AID 155);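 further: 0% = growth of vehicle-only cultures of the same strain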; details: S. cerevisiae rad50 strain growth inhibition, active compounds read high
# Summary of the method: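 Growth of the mutant yeast was measured after compound exposure and referenced to vehicle-treated cultures.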
# [2] = NCI Yeast Anticancer Drug Screen. Data for the mec2-1 strain (AID 157); details: S. cerevisiae mec2-1 strain, active compounds read high
# Summary of the method: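 Vehicle-treated cultures served as reference for growth inhibition of compound-exposed mec2-1 yeast.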
# [3] = NCI Yeast Anticancer Drug Screen. Data for the sgs1 mgt1 strain (AID 161);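 further: 0% = growth of cultures given vehicle only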; details: S. cerevisiae sgs1 mgt1 strain, active compounds read high
# Summary of the method: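 Read-out: growth inhibition vs vehicle controls. Cells: mutant yeast strain deficient in DNA damage repair.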
# [4] = NCI Yeast Anticancer Drug Screen. Data for the cln2 rad14 strain (AID 165);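 further: 0% = growth equal to vehicle treated cultures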; details: S. cerevisiae cln2 rad14 strain, active compounds read high
# Summary of the method: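 Each compound was tested on cln2 rad14 yeast. Inhibition of growth was calculated against vehicle-exposed controls.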
# [5] = NCI Yeast Anticancer Drug Screen. Data for the bub3 strain (AID 167); details: S. cerevisiae bub3 mutant strain, active compounds read high
# Summary of the method: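 Whole-cell yeast assay. The mutant strain was incubated with compounds, and growth inhibition was determined by comparison with vehicle-treated cells.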
# [6] = NCI Yeast Anticancer Drug Screen. Data for the mlh1 rad18 strain (AID 175); details: S. cerevisiae mlh1 rad18 strain growth inhibition, active compounds read high
# Summary of the method: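 Vehicle-treated cultures served as the reference for growth inhibition in a yeast strain carrying DNA damage repair alterations exposed to each compound.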
# [7] = at 5.0 µM (retest, dose inferred, filed as 0.5)
# [8] = at 50.0 µM (retest, dose inferred, filed as 5.0)
Structure (SMILES),"growth inhibition [1, 7]","growth inhibition [1, 8]",growth inhibition ([1]; at 50.0 µM),"growth inhibition [2, 7]","growth inhibition [2, 8]",growth inhibition ([2]; at 50.0 µM),"growth inhibition [3, 7]","growth inhibition [3, 8]",growth inhibition ([3]; at 50.0 µM),"growth inhibition [4, 7]","growth inhibition [4, 8]",growth inhibition ([4]; at 50.0 µM),"growth inhibition [5, 7]","growth inhibition [5, 8]",growth inhibition ([5]; at 50.0 µM),"growth inhibition [6, 7]","growth inhibition [6, 8]",growth inhibition ([6]; at 50.0 µM)
O=C(CC(O)(C(F)(F)F)C(F)(F)F)C(c1ccccc1)C(O)(C(F)(F)F)C(F)(F)F (configuration not stated),6%,82% (active),71.8% (active),13%,79% (active),91.5% (active),-3%,86% (active),84.2% (active),13%,92% (active),90.5% (active),-14%,41%,83.2% (active),5%,93% (active),93.6% (active)
CN(C)C(=O)Nc1ccc(Cc2ccc(NC(=O)N(C)C)cc2)cc1,-6%,-32%,-3%,-29%,-32%,-13.2%,-13%,-8%,27.6%,5%,-4%,3.65%,-19%,-20%,7.95%,-33%,-56%,-0.15%
O=C1C(N=Nc2ccccc2)=C(O)C2C3C=CC(C3)C12 (configuration not stated),2%,98% (active),98.8% (active),0%,98% (active),98.5% (active),2%,95% (active),95% (active),1%,98% (active),99.3% (active),1%,98% (active),98.2% (active),17%,98% (active),98.8% (active)
Cc1ccccc1NC(=O)c1cc2cc(N=Nc3ccccc3C(=O)O)ccc2oc1=O,7%,81% (active),91.4% (active),-10%,65%,83.5% (active),15%,90% (active),96.5% (active),9%,46%,90.3% (active),7%,78% (active),82.7% (active),8%,49%,96.5% (active)
Clc1ccc(-c2nnn3ccccc23)cc1,4%,8%,95.3% (active),12%,9%,93.5% (active),-3%,12%,95.8% (active),4%,10%,28.6%,2%,5%,91.7% (active),13%,51%,94.1% (active)
CCOC(=O)N1CCN(C(=S)N/N=C(\C)c2ncccn2)CC1,4%,99% (active),99.4% (active),9%,99% (active),99.7% (active),-5%,99% (active),99.4% (active),-40%,99% (active),99.1% (active),-22%,99% (active),99.5% (active),-4%,99% (active),99.2% (active)
COC(=O)/C(C(C)=O)=C(\OC(C)=O)c1ccc(OC)c(OC)c1,-14%,80% (active),93.5% (active),-11%,93% (active),91% (active),-5%,88% (active),46.2%,-11%,85% (active),95.5% (active),-2%,86% (active),98.1% (active),-19%,91% (active),60%
Cc1c2c(c(C)c3c4c(oc13)CCCC4)C=NCC2,-4%,49%,69.7%,3%,41%,92.8% (active),-7%,36%,25%,-46%,26%,29.2%,-8%,-78%,50.2%,-5%,45%,80.1% (active)
Cc1ccc(S)c(S)c1,65%,53%,63.4%,52%,34%,35.9%,44%,28%,39.3%,81% (active),93% (active),77.7% (active),92% (active),93% (active),64.6%,95% (active),93% (active),41.5%
CCCCCCCCNc1ncnc2c1cnn2C,-2%,69%,48.6%,4%,83% (active),43%,-2%,85% (active),54.8%,-9%,61%,98.8% (active),1%,87% (active),97.8% (active),18%,86% (active),49.9%
Cc1c2ccncc2c(C)c2c1sc1ccccc12,83% (active),94% (active),89.5% (active),38%,96% (active),90% (active),43%,94% (active),88.8% (active),32%,95% (active),88.8% (active),55%,95% (active),84.5% (active),77% (active),91% (active),83.3% (active)
CCOC1(c2ccccc2)c2ccccc2S(=O)(=O)N1C (configuration not stated),-3%,4%,11.1%,-4%,16%,0.95%,14%,33%,11.2%,6%,12%,56.9%,1%,10%,40.8%,18%,11%,9%
CCCCCCCCCCCCCC(=O)CC(=O)c1c(O)cccc1O,2%,-7%,-9.1%,-3%,-1%,-5.8%,7%,-13%,-3.9%,10%,12%,-64.6%,-11%,-5%,7%,35%,17%,17.1%
Cc1c[nH]c(=O)n(CC(=O)C2CCC3C4CCC5=CC(=O)CCC5(C)C4CCC23C)c1=O (configuration not stated),11%,30%,48.2%,0%,-11%,43.6%,-1%,26%,47.4%,-1%,4%,46.6%,0%,17%,41.1%,1%,20%,43.3%
CN(C)c1ccc(C=Nc2ccc(OCCCCCCCCCCC(=O)O)cc2)cc1,100% (active),100% (active),82.5% (active),100% (active),99% (active),59.9%,77% (active),86% (active),76.7% (active),77% (active),92% (active),75% (active),73% (active),84% (active),84.5% (active),100% (active),100% (active),71.5% (active)
N#CC1(C#N)C(C#N)(C#N)C12CCC2,4%,87% (active),35.2%,6%,88% (active),49.8%,6%,91% (active),50.6%,0%,65%,-2.45%,7%,96% (active),70% (active),2%,96% (active),83.8% (active)
CCCSc1ncnc2nc(C)[nH]c12,-1%,-1%,6.9%,3%,-7%,-14.5%,-2%,-3%,2.25%,0%,-1%,39.6%,-1%,-6%,1.85%,0%,0%,-8.25%
NNC(=S)N/N=C(\CC1OC(=O)c2ccccc21)c1ccccc1O (configuration not stated),6%,-3%,80.1% (active),-12%,-17%,60.2%,22%,7%,56.1%,11%,4%,32%,-9%,13%,58.1%,-43%,-27%,84.2% (active)
CCCCCc1cccc(CC(=O)OCC)n1,-161%,-149%,-14.7%,-50%,-57%,-15.3%,-66%,-69%,-12.7%,-58%,-80%,26.9%,-66%,-42%,-12.3%,-127%,-132%,-6.15%
